# Measured values as given in the supplement of paper PMC6555819.
# Key:
# Test in all cases: PBM binding z-score (relative to random genomic background probes); higher = stronger binding; sequences stand for … in GC…GCGATTGACAGCGTAGAATGAAGG
# [1] = tested on: FXR:RXRa (NR concentration 270 nM, RXRa partner concentration 90 nM)
# Outline: (§1)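 Binding z-scores take random background probes as their reference. They come from custom Agilent 4×180K protein-binding microarrays incubated 1 h with ligand-free nuclear receptor dimers, with antibodies against each partner (one per run) detecting binding. Scanned fluorescence was regression-normalized.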
# [2] = tested on: LXRa:RXRa (NR concentration 270 nM, RXRa partner concentration 90 nM)
# Outline: as §1
# [3] = tested on: LXRa homodimer (NR concentration 270 nM)
# Outline: as §1
# [4] = tested on: LXRb:RXRa (NR concentration 270 nM, RXRa partner concentration 90 nM)
# Outline: as §1
# [5] = tested on: LXRb homodimer (NR concentration 270 nM)
# Outline: as §1
# [6] = tested on: PPARa:RXRa (NR concentration 270 nM, RXRa partner concentration 90 nM)
# Outline: as §1
# [7] = tested on: PPARg:RXRa (NR concentration 180 nM, RXRa partner concentration 90 nM)
# Outline: as §1
# [8] = tested on: PPARg:RXRa 270nM:90nM, anti-RXR (NR concentration 270 nM, RXRa partner concentration 90 nM)
# Outline: as §1
# [9] = tested on: PPARg:RXRa 30nM:10nM, anti-RXR (NR concentration 30 nM, RXRa partner concentration 10 nM)
# Outline: as §1
# [10] = tested on: PPARg:RXRa 90nM:30nM, anti-RXR (NR concentration 90 nM, RXRa partner concentration 30 nM)
# Outline: as §1
Sequence,PBM binding z-score [1],PBM binding z-score [2],PBM binding z-score [3],PBM binding z-score [4],PBM binding z-score [5],PBM binding z-score [6],PBM binding z-score [7],PBM binding z-score [8],PBM binding z-score [9],PBM binding z-score [10]
GCTATTAGTTGAAAGGGCAGCCGAATGATTCTCG,0.117,0.132,-0.239,0.0989,-0.467,1.69,1.92,3.53,1.46,3.05
CCTCCTGGGCCATTCAGAGGTCATTGATCATATG,2.62,4.24,6.14,3.46,-0.028,3.23,0.59,1.78,0.334,0.958
ATCGAAAGGTCGAGGTGAGTATGGAGAAAGGGAA,3.95,3.28,-0.073,2.56,0.624,4.45,3.02,3.6,1.01,2.39
ACTCGGAGGACAAAAGTCAGAGCTACGCCAGTGA,-0.293,-0.245,-0.424,-0.518,-0.302,0.347,1.41,2.68,0.796,2.08
CGTGCAAGGTCATAGGAGGTCAGTGAAGACAGAT,7.84,7.38,4.92,6.31,1.2,5.98,6.01,6.37,2.92,5.01
CTACCAAGGTGAACAAGGTCGTTAATTACTATTC,1.3,1.23,0.268,1.86,-0.284,2.61,1.07,1.5,0.266,1.15
ACTAGTTGGTCAGCTGAGGTCACAGACAATTCGG,2.95,3.29,1.84,3.27,0.184,3.71,1.72,2.16,0.454,1.43
CAAACTAGCTCAAGAGGTCAAAGTCCGCTTCCCG,4.69,5.44,5.42,5.16,1.67,5.04,1.65,3.87,1.52,2.88
TCTGCTCGGTCAACGATGGTCAGCTAATCTGCTA,0.568,0.372,-0.251,-0.449,-0.425,0.275,-0.279,0.898,1.25,1.09
CGAACGAGGGCCTGAGTTGATAGCAAATGCCGAT,-0.571,-0.754,-0.624,-0.612,-0.92,-0.663,0.336,-0.582,-0.305,-0.468
GCATATAGGTAATACAAGGTGAACGTCCGATTGT,0.337,1.82,0.257,0.685,-0.32,1.55,1.47,1.12,0.658,0.861
ATCTCTAGGTAAGACTCAGTACAGTGAAGAACGC,0.589,0.377,0.528,0.101,0.88,0.1,0.293,-0.0568,0.341,0.016
TCTCGGAGGACCCGAAGGTCAGAGCTTTCCAGAG,0.805,0.637,-0.12,0.902,-1.45,1.69,0.0649,1.18,1.64,1.63
